Inconclusive results are not listed. Activity calls are given as the source filed them. Unless noted, calls follow the shape of the dose curve; as a rule, active = well fitted curve in the direction sought with a large enough effect in the repeat runs; inconclusive = weak or mixed curves; inactive = no such curve, though single readings can be large; an effect the other way counts as inactive or inconclusive. Where a SMILES comes first, the peptide text is derived from it.
How the values were obtained:
[1] = qHTS assay to identify small molecule agonists of the TGF-beta/Smad signaling pathway - cell viability counter screen (AID 1346829); also: top concentration of the series differs between compounds; nearly all actives have a fitted effect of over 45% in size
How it was run: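 After overnight seating at 37 C and 5% CO2, reporter cells got compounds for 5 hr and FRET substrate for 2 hr; cell viability then came from CellTiter-Glo luminescence.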

[2] = qHTS assay to identify small molecule agonists of the TGF-beta/Smad signaling pathway (AID 1346859; active = well fitted activation curve with a large enough effect in the signal ratio in the repeat runs, not every such curve was filed as active; the % refers to the signal ratio; also: series mostly up to about 77 µM)
How it was run: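 Dual-wavelength fluorescence (460/530 nm emission) quantified beta-lactamase expression under the Smad binding element in HEK 293T cells following 5 hr compound treatment at 37 C.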

[3] = target: Thyrotropin-releasing hormone receptor (Homo sapiens) (UniProt P34981); assay: qHTS assay to identify small molecule antagonists of the thyrotropin-releasing hormone receptor (TRHR) signaling pathway (AID 1346877; active = well fitted inhibition curve with a large enough effect in the repeat runs, not every such curve was filed as active; also: series mostly up to about 51 µM)
Thyrotropin-releasing hormone receptor (Homo sapiens), sequence (P34981 whole entry, looked up): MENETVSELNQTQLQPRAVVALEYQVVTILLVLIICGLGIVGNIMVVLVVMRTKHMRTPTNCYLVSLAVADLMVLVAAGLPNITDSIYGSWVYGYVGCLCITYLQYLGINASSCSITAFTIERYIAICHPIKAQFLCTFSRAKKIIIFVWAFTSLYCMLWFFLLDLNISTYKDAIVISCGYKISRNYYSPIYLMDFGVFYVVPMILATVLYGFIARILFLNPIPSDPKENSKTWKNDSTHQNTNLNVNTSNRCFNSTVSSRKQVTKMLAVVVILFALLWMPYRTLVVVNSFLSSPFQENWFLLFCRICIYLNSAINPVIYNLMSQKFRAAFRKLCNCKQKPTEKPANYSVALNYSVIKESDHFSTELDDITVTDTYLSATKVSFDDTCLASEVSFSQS
How it was run: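 Screening used HEK293 cells engineered with TRHR, with a brief 5 min room-temperature compound exposure preceding addition of TRH to 1 nM. The read-out was kinetic calcium-dye fluorescence, concentration-response from 15 doses in triplicate.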

[4] = target: Thyrotropin-releasing hormone receptor (Homo sapiens) (UniProt P34981); assay: qHTS assay to identify small molecule agonists of the thyrotropin-releasing hormone receptor (TRHR) signaling pathway (AID 1346891; calls by dose curve;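 also: HEK293 cells expressing TRHR with calcium dye readout; series mostly up to about 58 µM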)
How it was run: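 Kinetic fluorescence (3 min, 1 s intervals) reported intracellular calcium after compound transfer onto TRHR-Hek293 cells pre-loaded with dye for 2 h at 37 °C.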

[5] = Caspase-3/7 induction in HepG2 cells by small molecules, qHTS assay (AID 1346978); also: nearly all actives have a fitted effect of over 15% in size
How it was run: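 Wild-type HepG2 cells (2,000/well) were settled 5 h at 37 C, 5% CO2, then exposed to compounds in DMSO for 17 h. Caspase-3/7 activity was read by luminescence 30 min after adding Caspase-Glo 3/7 reagent at room temperature.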

[6] = Caspase-3/7 induction in CHO-K1 cells by small molecules, qHTS cell viability counter screen (AID 1346979); also: nearly all actives have a fitted effect of over 35% in size
How it was run: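 Seeding: 1,500 CHO-K1 cells/well. Rest: 5hr, 37C. Treatment: compounds in DMSO, 16hr. Read: CellTiter-Fluor, 1hr, fluorescence.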

[7] = Caspase-3/7 induction in CHO-K1 cells by small molecules, qHTS assay (AID 1346980); also: nearly all actives have a fitted effect of over 15% in size
How it was run: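 Wild-type cells were seeded at 1,500 per well and settled 5 hr at 37 C, 5% CO2, then exposed to DMSO-dissolved compounds for 17 hr. Caspase-Glo 3/7 reagent was added, and luminescence was read after 30min at room temperature.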

[8] = Caspase-3/7 induction in HepG2 cells by small molecules, qHTS cell viability counter screen (AID 1346981); also: series mostly up to about 92 µM; nearly all actives have a fitted effect of over 30% in size
How it was run: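 Multiplexed with the caspase-3/7 assay: HepG2 cells, 16 hr compound treatment, CellTiter-Fluor viability detection by fluorescence.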

[9] = target: Nuclear receptor subfamily 1 group I member 2 (Homo sapiens) (UniProt O75469); assay: Human pregnane X receptor (PXR) small molecule agonists, qHTS assay (AID 1346982); also: nearly all actives have a fitted effect of over 35% in size; also: potency is read from the fitted curve at half-maximal effect
Nuclear receptor subfamily 1 group I member 2 (Homo sapiens), sequence (O75469 whole entry, looked up): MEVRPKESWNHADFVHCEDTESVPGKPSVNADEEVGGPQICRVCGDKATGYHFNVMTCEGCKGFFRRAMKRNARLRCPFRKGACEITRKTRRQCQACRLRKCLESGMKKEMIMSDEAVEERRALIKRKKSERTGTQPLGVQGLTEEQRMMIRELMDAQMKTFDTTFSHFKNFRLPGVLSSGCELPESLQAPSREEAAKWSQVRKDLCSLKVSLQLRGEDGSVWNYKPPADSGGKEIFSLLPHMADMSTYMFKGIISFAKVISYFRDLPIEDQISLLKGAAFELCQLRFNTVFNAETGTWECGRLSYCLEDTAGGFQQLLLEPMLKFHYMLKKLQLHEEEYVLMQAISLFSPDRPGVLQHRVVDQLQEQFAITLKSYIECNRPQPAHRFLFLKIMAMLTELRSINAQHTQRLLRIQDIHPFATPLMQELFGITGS
How it was run: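 We seeded PXR-Luc HepG2 cells in assay medium containing 5% charcoal-stripped FBS, added compounds 5 hr later, incubated 24 hr, and read luminescence with ONE-Glo reagent.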

[10] = target: Cytochrome P450 2D6 (Homo sapiens) (UniProt P10635); assay: Cytochrome P450 Family 2 Subfamily D Member 6 (CYP2D6) small molecule antagonists: luciferase reporter qHTS assay (AID 1671196); also: nearly all actives have a fitted effect of over 50% in size; also: potency is read from the fitted curve at half-maximal effect
Cytochrome P450 2D6 (Homo sapiens), sequence (P10635 whole entry, looked up): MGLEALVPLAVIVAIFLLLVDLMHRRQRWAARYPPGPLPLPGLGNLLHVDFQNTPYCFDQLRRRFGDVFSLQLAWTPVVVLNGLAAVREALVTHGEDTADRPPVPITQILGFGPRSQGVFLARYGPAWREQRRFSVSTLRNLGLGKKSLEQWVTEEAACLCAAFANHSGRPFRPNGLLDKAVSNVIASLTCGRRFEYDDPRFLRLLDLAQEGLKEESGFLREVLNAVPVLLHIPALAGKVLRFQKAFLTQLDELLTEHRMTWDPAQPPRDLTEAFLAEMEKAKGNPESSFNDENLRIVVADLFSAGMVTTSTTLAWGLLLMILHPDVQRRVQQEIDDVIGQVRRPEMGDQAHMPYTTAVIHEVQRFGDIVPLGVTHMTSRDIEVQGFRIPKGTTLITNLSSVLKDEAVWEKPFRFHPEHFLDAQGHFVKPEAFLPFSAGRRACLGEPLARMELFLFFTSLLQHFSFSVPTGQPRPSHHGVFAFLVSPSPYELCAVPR
How it was run: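 Luminescence (RLU), read 20 min after detection reagent, indicated CYP2D6 conversion of proluciferin to luciferin during a 1 h NADPH-dependent reaction at room temperature.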

[11] = target: Cytochrome P450 2C19 (Homo sapiens) (UniProt P33261); assay: Cytochrome P450 Family 2 Subfamily C Member 19 (CYP2C19) small molecule antagonists: luciferase reporter qHTS assay (AID 1671197); also: nearly all actives have a fitted effect of over 65% in size; also: potency is read from the fitted curve at half-maximal effect
Cytochrome P450 2C19 (Homo sapiens), sequence (P33261 whole entry, looked up): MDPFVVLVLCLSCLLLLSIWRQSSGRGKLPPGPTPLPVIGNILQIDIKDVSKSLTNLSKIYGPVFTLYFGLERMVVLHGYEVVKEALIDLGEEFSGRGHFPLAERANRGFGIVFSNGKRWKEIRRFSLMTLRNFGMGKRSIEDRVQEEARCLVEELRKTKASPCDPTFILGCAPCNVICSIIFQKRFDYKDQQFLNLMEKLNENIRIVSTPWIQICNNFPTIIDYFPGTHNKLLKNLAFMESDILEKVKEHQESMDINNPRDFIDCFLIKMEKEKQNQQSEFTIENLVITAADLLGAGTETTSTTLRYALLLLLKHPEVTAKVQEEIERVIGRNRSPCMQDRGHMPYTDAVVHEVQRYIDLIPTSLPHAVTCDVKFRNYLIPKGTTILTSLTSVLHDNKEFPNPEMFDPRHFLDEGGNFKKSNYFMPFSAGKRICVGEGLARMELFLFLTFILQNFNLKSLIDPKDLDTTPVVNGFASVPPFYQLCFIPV
How it was run: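 Inhibition of CYP2C19 was scored from loss of luminescence in a P450-Glo proluciferin substrate assay, NADPH-started and run 1 h at 37C, with ketoconazole as positive control.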

[12] = target: Cytochrome P450 2C9 (Homo sapiens) (UniProt P11712); assay: Cytochrome P450 Family 2 Subfamily C Member 9 (CYP2C9) small molecule antagonists: luciferase reporter qHTS assay (AID 1671198); also: nearly all actives have a fitted effect of over 50% in size; also: potency is read from the fitted curve at half-maximal effect
Cytochrome P450 2C9 (Homo sapiens), sequence (P11712 whole entry, looked up): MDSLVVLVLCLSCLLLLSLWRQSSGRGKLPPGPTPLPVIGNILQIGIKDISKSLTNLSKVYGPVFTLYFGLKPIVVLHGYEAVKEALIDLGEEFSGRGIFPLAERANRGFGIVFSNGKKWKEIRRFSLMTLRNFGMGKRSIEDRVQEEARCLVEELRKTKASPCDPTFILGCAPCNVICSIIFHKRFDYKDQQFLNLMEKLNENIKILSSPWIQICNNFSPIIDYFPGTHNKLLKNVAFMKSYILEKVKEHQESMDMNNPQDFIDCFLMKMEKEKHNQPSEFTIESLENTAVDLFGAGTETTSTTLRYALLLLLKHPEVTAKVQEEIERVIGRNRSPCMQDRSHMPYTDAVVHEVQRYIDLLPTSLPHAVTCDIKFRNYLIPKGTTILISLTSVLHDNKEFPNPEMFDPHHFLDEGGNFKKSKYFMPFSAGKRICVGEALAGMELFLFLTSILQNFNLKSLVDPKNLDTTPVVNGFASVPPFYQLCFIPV
How it was run: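 CYP2C9 activity was measured with a P450-Glo proluciferin substrate. Enzyme–substrate mix was held with compound for 10 min at room temperature, then NADPH regeneration solution was added for 1 h at 37C. Luciferin product was read as luminescence.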

[13] = target: Voltage-gated inwardly rectifying potassium channel KCNH2 (Homo sapiens) (UniProt Q12809); assay: Human Ether-a-go-go-Related Gene (hERG) channel small molecule antagonists: fluorescence cell-based qHTS assay (AID 1671200);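 also: hERG-expressing U2OS cells given a thallium stimulus after FluxOR II dye loading; series mostly up to about 77 µM; nearly all actives have a fitted effect of over 50% in size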
Voltage-gated inwardly rectifying potassium channel KCNH2 (Homo sapiens), sequence (Q12809 whole entry, looked up): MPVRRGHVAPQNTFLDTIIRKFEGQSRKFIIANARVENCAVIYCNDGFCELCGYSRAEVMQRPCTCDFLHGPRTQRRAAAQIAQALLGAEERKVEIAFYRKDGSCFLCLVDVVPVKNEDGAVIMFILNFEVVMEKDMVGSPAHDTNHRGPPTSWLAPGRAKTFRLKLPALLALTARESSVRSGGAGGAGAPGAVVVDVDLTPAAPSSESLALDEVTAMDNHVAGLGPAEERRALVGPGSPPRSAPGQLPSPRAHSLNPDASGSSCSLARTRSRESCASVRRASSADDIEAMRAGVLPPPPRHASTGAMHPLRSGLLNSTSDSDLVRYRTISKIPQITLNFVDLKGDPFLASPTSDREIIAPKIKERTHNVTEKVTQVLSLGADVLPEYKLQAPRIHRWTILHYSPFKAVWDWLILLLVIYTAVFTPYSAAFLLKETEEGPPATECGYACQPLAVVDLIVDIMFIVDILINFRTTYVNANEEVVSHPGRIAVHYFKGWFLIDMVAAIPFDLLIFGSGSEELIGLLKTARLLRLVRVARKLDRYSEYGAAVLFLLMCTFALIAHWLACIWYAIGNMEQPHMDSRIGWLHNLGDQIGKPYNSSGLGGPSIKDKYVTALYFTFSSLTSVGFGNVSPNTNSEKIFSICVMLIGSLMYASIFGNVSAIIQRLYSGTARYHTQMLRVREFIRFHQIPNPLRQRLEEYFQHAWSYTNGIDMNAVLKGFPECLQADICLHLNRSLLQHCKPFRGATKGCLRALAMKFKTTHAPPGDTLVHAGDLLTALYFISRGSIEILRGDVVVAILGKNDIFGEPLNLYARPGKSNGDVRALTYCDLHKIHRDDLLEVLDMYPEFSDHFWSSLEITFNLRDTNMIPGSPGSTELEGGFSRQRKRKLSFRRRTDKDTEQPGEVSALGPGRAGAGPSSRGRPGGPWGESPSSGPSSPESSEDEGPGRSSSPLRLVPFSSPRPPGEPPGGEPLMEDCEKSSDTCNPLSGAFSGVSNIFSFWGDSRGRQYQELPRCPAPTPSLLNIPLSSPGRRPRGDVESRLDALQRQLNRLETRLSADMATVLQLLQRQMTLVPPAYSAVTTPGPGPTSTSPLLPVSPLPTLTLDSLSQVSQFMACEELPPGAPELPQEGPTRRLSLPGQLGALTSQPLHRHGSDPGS
How it was run: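 First, 1000 cells per well are seeded and cultured overnight at 37 C. Next, FluxOR II dye is loaded for 1 h at room temperature, protected from light. After 10 more minutes, stimulus is added and fluorescence is read.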

[14] = target: Cytochrome P450 3A4 (Homo sapiens) (UniProt P08684); assay: Cytochrome P450 Family 3 Subfamily A Member 4 (CYP3A4) small molecule antagonists: luciferase reporter qHTS assay (AID 1671201); also: nearly all actives have a fitted effect of over 50% in size; also: potency is read from the fitted curve at half-maximal effect
Cytochrome P450 3A4 (Homo sapiens), sequence (P08684 whole entry, looked up): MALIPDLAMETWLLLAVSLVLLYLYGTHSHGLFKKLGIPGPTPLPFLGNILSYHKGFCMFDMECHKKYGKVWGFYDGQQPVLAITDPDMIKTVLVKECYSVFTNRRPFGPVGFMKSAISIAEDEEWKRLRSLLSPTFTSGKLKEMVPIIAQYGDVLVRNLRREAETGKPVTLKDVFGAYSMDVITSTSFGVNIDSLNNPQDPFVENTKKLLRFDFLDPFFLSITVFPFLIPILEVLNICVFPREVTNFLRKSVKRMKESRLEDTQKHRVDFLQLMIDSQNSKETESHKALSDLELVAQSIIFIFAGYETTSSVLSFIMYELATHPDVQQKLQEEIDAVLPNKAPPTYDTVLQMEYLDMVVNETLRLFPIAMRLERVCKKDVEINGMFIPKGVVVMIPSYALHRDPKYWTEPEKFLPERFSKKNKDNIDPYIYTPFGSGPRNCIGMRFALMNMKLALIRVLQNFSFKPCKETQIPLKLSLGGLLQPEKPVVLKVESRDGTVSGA
How it was run: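 Enzyme and proluciferin substrate are mixed with test chemicals for 10 min, then NADPH regeneration system drives turnover for 1 h at room temperature. A detection reagent halts the reaction; luminescence after 20 min gives relative activity.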

[15] = Human pregnane X receptor (PXR) small molecule agonists, qHTS cell viability counter screen (AID 1346977); also: nearly all actives have a fitted effect of over 50% in size
How it was run: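 HepG2 cells stably carrying the PXR-Luc reporter are cultured with 5% charcoal-stripped FBS and treated with compounds for 24hr. CellTiter-Fluor is added at 23hr and fluorescence is read after 1hr.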

[16] = target: Cytochrome P450 1A2 (Homo sapiens) (UniProt P05177); assay: Cytochrome P450 Family 1 Subfamily A Member 2 (CYP1A2) small molecule antagonists: luciferase reporter qHTS assay (AID 1671199)
Cytochrome P450 1A2 (Homo sapiens), sequence (P05177 whole entry, looked up): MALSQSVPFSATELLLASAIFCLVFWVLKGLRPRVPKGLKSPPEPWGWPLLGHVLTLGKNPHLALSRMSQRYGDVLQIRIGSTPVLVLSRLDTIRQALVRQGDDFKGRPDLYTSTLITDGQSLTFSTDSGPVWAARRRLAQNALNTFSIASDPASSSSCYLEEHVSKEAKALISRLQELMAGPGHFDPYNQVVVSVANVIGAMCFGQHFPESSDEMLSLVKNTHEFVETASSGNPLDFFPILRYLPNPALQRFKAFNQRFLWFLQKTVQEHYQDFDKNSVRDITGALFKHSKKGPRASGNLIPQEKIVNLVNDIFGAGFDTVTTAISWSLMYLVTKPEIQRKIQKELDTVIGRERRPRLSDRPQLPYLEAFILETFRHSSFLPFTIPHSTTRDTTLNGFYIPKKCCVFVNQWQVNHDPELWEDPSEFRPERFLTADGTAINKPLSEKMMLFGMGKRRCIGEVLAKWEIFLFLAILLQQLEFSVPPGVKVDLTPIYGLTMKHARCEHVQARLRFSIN
How it was run: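 CYP1A2 turnover of a luminogenic substrate was quantified after 1 h with NADPH regeneration at room temperature. Furafylline served as positive control.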

[17] = target: Nuclear receptor subfamily 1 group I member 2 (Rattus norvegicus) (UniProt Q9R1A7); assay: Rat pregnane X receptor (rPXR) activation by small molecules, qHTS assay (AID 1346983); details: rPXR luciferase reporter cells, One-Glo luminescence, 24 h; hits give high values; also: nearly all actives have a fitted effect of over 20% in size
Nuclear receptor subfamily 1 group I member 2 (Rattus norvegicus), sequence (Q9R1A7 whole entry, looked up): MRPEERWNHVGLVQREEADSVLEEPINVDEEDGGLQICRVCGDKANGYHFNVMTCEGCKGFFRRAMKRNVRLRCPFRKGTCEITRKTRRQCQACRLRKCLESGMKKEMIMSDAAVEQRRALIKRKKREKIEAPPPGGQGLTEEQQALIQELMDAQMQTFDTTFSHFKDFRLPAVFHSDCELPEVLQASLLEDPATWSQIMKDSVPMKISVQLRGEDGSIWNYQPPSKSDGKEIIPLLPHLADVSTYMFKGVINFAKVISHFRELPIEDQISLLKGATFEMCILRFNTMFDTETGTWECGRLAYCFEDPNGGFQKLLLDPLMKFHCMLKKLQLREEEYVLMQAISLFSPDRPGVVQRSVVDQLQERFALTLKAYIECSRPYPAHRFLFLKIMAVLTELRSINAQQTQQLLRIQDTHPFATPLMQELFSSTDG
How it was run: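 Cell-based rPXR luciferase reporter assay, 2,000 cells per well, rested 5hr at 37 C before compound addition in DMSO, then 24 hr at 37 C. One-Glo reagent was added and luminescence read after 30 min at room temperature.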

[18] = target: Nuclear receptor subfamily 1 group I member 2 (Homo sapiens) (UniProt O75469); assay: CYP3A4 induction through human pregnane X receptor (PXR) by small molecules, qHTS assay (AID 1346984); also: nearly all actives have a fitted effect of over 40% in size
How it was run: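 qHTS, concentration-response format: HepG2 DPX-2 line, PXR/CYP3A4-luc. Exposure 24 h, 37C. Substrate Luciferin-IPA 3uM final, 3 h. Detection One-Glo, 30 min RT.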

[19] = target: Nuclear receptor subfamily 1 group I member 2 (Homo sapiens) (UniProt O75469); assay: Human pregnane X receptor (PXR) activation by small molecules, qHTS assay (AID 1346985); also: nearly all actives have a fitted effect of over 40% in size
How it was run: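 DPX-2 cells (HepG2 co-transfected with a PXR response element and a CYP3A4-promoter luciferase construct) were seeded at 2,000 per well, rested 5 hr at 37C, then exposed to DMSO-dissolved compounds for 24 hr. Activation was read as luciferase luminescence.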
% is scaled to controls: 0 for no effect and ±100 for the full control effect.

CCCCCCCCCOC(=O)CCCCC(=O)OCCCCCCC
inactive: outcome [1] | outcome [2] | outcome [3] | outcome [4] | outcome [5] | Potency [6] | outcome [7] | outcome [8] | Potency [9] | Potency [10] | Potency [11] | Potency [12] | Potency [13] | Potency [14]

Cc1ccc(C(C)NC(=O)[C@@H](NC(=O)OC(C)C)C(C)C)cc1 (some centres not stated)
inactive: outcome [1] | outcome [2] | outcome [3] | outcome [15] | outcome [5] | Potency [6] | outcome [7] | outcome [8] | Potency [13]
active: Potency [9] 21.6 µM | Potency [10] 35.5 µM | Potency [11] 56.2 µM | Potency [12] 31.6 µM

CC(=O)N[C@@H](CO)C(=O)N[C@@H](CC(=O)O)C(=O)N[C@@H](CCCCN)C(=O)N1CCC[C@H]1C(=O)O (Ac-SDKP-OH)
inactive: outcome [1] | outcome [2] | outcome [3] | outcome [15] | outcome [5] | Potency [6] | outcome [7] | outcome [8] | Potency [9] | Potency [10] | Potency [11] | Potency [16] | Potency [13]

CCO
inactive: outcome [1] | outcome [2] | outcome [3] | outcome [5] | Potency [6] | outcome [7] | outcome [8] | Potency [9] | Potency [10] | Potency [11] | Potency [12] | Potency [13] | Potency [14]

O=C(NCN1CCOCC1)c1cnccn1
inactive: outcome [1] | outcome [2] | outcome [3] | outcome [15] | outcome [5] | Potency [6] | outcome [7] | outcome [8] | Potency [9] | max activation [17] -1.75% | Potency [18] | Potency [19] | Potency [10] | Potency [11] | Potency [12] | Potency [16] | Potency [13] | Potency [14]

C[Si]1(C)O[Si](C)(C)O[Si](C)(C)O[Si](C)(C)O[Si](C)(C)O1
inactive: outcome [1] | outcome [2] | outcome [3] | outcome [15] | outcome [5] | Potency [6] | outcome [7] | outcome [8] | Potency [9] | Potency [10] | Potency [11] | Potency [12] | Potency [16] | Potency [13] | Potency [14]

CC12CCC(C1)C(C)(C)C2O (configuration not stated)
inactive: outcome [1] | outcome [2] | outcome [4] | outcome [15] | outcome [5] | Potency [6] | outcome [7] | outcome [8] | Potency [9] | Potency [10] | Potency [11] | Potency [12] | Potency [16] | Potency [13] | Potency [14]

COc1cc2c(cc1OC)C(=O)C(CC1CCN(Cc3ccccc3)CC1)C2 (configuration not stated)
inactive: outcome [1] | outcome [2] | outcome [3] | outcome [4] | outcome [5] | Potency [6] | outcome [7] | outcome [8] | Potency [9] | max activation [17] -1.76%

O=C(Cn1ccnc1[N+](=O)[O-])NCc1ccccc1
inactive: outcome [1] | outcome [2] | outcome [3] | outcome [15] | outcome [5] | Potency [6] | outcome [7] | outcome [8] | Potency [9] | max activation [17] -1.78% | Potency [18] | Potency [19] | Potency [12] | Potency [16] | Potency [13] | Potency [14]

Cc1ccc(C(=O)O)cc1[N+](=O)[O-]
inactive: outcome [1] | outcome [2] | outcome [3] | outcome [4] | outcome [5] | Potency [6] | outcome [7] | outcome [8] | Potency [9] | Potency [10] | Potency [11] | Potency [12] | Potency [13] | Potency [14]

CCC(C)C(C)=O (configuration not stated)
active: Potency [10] 34.8 µM
inactive: outcome [1] | outcome [2] | outcome [3] | outcome [5] | Potency [6] | outcome [7] | outcome [8] | Potency [9] | Potency [12] | Potency [13] | Potency [14]

O=Cc1cc2ccccc2o1
inactive: outcome [1] | outcome [2] | outcome [3] | outcome [5] | Potency [6] | outcome [7] | Potency [9] | Potency [10] | Potency [12] | Potency [13] | Potency [14]

CC(=O)Nc1ccc(OC(=O)c2ccccc2OC(C)=O)cc1
inactive: outcome [1] | outcome [2] | outcome [3] | outcome [15] | outcome [5] | Potency [6] | outcome [7] | outcome [8] | Potency [9] | max activation [17] 1.26% | Potency [18] | Potency [19] | Potency [11] | Potency [12] | Potency [13] | Potency [14]

CCOC(=O)CC1(C)OCC(C)O1 (configuration not stated)
inactive: outcome [1] | outcome [2] | outcome [3] | outcome [15] | outcome [5] | Potency [6] | outcome [7] | outcome [8] | Potency [9] | Potency [10] | Potency [11] | Potency [12] | Potency [16] | Potency [13]

CC1(C)Cc2cccc(N)c2O1
active: Potency [9] 34.4 µM | Potency [11] 17.8 µM | Potency [12] 11.2 µM | Potency [14] 7.96 µM
inactive: outcome [1] | outcome [2] | outcome [3] | outcome [4] | outcome [5] | Potency [6] | outcome [7] | outcome [8] | Potency [13]

— PubChem BioAssay (Tox21)
